These results are taken from PubChem BioAssay (NCI).

Where “and” joins values, the source holds several entries; their conditions need not be identical. Equal entries are not always repeated. The panel holds about 79,000 compounds, 15% with a hit somewhere; the sample as a whole holds those more often. Values without a mark were called inactive. Calls of active or inactive are those of the source. Cut-off read from the data, not from the text of the source: active = growth inhibition above about 70%; inactive = the rest.

The nature of one test: NCI Yeast Anticancer Drug Screen. Data for the rad50 strain (AID 155).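 Note: 0% = growth of vehicle-only cultures of the same strain.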 As to conditions: S. cerevisiae rad50 strain growth inhibition; at 5.0 µM (retest, dose inferred, filed as 0.5); stronger effect = higher value. How it is done:
Growth inhibition of yeast strains with defined genetic alterations is measured as a screen for potential anti-cancer activity. Selected strains with alterations in DNA damage repair or cell cycle control were exposed to compounds and growth inhibition was measured relative to vehicle treated controls. The strain used in this assay is rad50
In the case of `[Cl][Sn]([Cl])([c]1ccccc1)[c]1ccccc1.c1ccc2nc(-c3ccc4ccccc4n3)ccc2c1`, the growth inhibition was 16%.
Regarding `CCC[CH2][Sn]1([CH2]CCC)[O]CC(Cc2ccccc2)[O]1` (stereo not given), the growth inhibition is 31%.
The same measure, in the same setting: to `C[C@@H]1C[C@@H]([C@H](O)CC2CC(=O)NC(=O)C2)C(=O)[C@@H](C)C1` belongs 95% (active); to `COc1cc(C2c3[nH]c4ccccc4c3[C@@H](Nc3ccc(C#N)cc3)[C@H]3COC(=O)N23)cc(OC)c1O` (stereo not given in full), 19%; to `O=P(CCP(=O)(c1ccccc1)c1ccccc1)(c1ccccc1)c1ccccc1.[Cl][Sn]([Cl])([c]1ccccc1)[c]1ccccc1`, 82% (active).
As for `CC/C(=C\c1ccccc1)[N+](=O)[O-]`, the growth inhibition was 64%.
Still for that read-out and setting: to `S=c1sc(-c2ccccc2)c[se]1` belongs -1%; to `CC(=O)CC(=O)Nc1c(C)[c]([Hg][O]C(C)=O)c(C)[c]([Hg][O]C(C)=O)[c]1[Hg][O]C(C)=O`, 60%; to `COCCOCCOC(=O)CBr`, -2%.
Still for that read-out and setting: to `N#CC(C#N)=Cc1ccc(Cl)o1` belongs 2%.

Still in this test, the particulars now being: S. cerevisiae rad50 strain growth inhibition; at 50.0 µM (retest, dose inferred, filed as 5.0); stronger effect = higher value.
Regarding `[Cl][Sn]([Cl])([c]1ccccc1)[c]1ccccc1.c1ccc2nc(-c3ccc4ccccc4n3)ccc2c1`, the growth inhibition is 97% (active).
In the case of `CCC[CH2][Sn]1([CH2]CCC)[O]CC(Cc2ccccc2)[O]1` (stereo not given), the growth inhibition is 96% (active).
For the molecule `C[C@@H]1C[C@@H]([C@H](O)CC2CC(=O)NC(=O)C2)C(=O)[C@@H](C)C1`, the growth inhibition is 99% (active).
Still for that read-out and setting: under `COc1cc(C2c3[nH]c4ccccc4c3[C@@H](Nc3ccc(C#N)cc3)[C@H]3COC(=O)N23)cc(OC)c1O` (stereo not given in full) stands 95% (active); under `O=P(CCP(=O)(c1ccccc1)c1ccccc1)(c1ccccc1)c1ccccc1.[Cl][Sn]([Cl])([c]1ccccc1)[c]1ccccc1`, 97% (active).
With `CC/C(=C\c1ccccc1)[N+](=O)[O-]`, the growth inhibition was 99% (active).
`S=c1sc(-c2ccccc2)c[se]1`: the growth inhibition is 42%.
The same measure, in the same setting: under `CC(=O)CC(=O)Nc1c(C)[c]([Hg][O]C(C)=O)c(C)[c]([Hg][O]C(C)=O)[c]1[Hg][O]C(C)=O` stands 93% (active); under `COCCOCCOC(=O)CBr`, 96% (active); under `N#CC(C#N)=Cc1ccc(Cl)o1`, 54%.

The same test, now with this note: S. cerevisiae rad50 strain growth inhibition; at 50.0 µM; stronger effect = higher value.
`[Cl][Sn]([Cl])([c]1ccccc1)[c]1ccccc1.c1ccc2nc(-c3ccc4ccccc4n3)ccc2c1`: the growth inhibition was 84% (active).
On the same count and under the same terms, under `C[N+]1([O-])[C@H]2CC(OC(=O)[C@H](CO)c3ccccc3)C[C@H]1[C@H]1O[C@H]12` (stereo not given in full) stands -9.75%; under `COc1cc([C@@H]2c3cc(O)c(OC)cc3C[C@H]3C(=O)OC[C@@H]23)ccc1O`, 20.1%; under `COc1ccc2c(c1OC(C)=O)-c1cc(O)cc3c1C(C2)N(C(=O)CN(CCCl)CCCl)CC3` (stereo not given), 19.6% and 6.5%.
For the molecule `CCN1C(=O)NC(=O)C(CC)(N2CCCCC2)C1=O` (stereo not given), the growth inhibition is 10.7%.
Same read-out and setting: to `O=C(C1CO1)C(Cl)(Cl)Cl` (stereo not given) belongs -3.95%.
Same read-out and setting: to `COc1cc(=O)oc(/C=C/C=C/C=C/C(C)=C\C2(C)OC(C)C(C)(O)C2O)c1C` (stereo not given) belongs 6.3%.
On the same count and under the same terms, to `CCC[CH2][Sn]1([CH2]CCC)[O]CC(Cc2ccccc2)[O]1` (stereo not given) belongs 85.5% (active); to `C[C@@H]1C[C@@H]([C@H](O)CC2CC(=O)NC(=O)C2)C(=O)[C@@H](C)C1`, 92% (active); to `COc1cc(C2c3[nH]c4ccccc4c3[C@@H](Nc3ccc(C#N)cc3)[C@H]3COC(=O)N23)cc(OC)c1O` (stereo not given in full), 73.8% (active).
As for `O=P(CCP(=O)(c1ccccc1)c1ccccc1)(c1ccccc1)c1ccccc1.[Cl][Sn]([Cl])([c]1ccccc1)[c]1ccccc1`, the growth inhibition was 87.7% (active).
As to `CCN(CCCl)c1cc(C(N)=O)c([N+](=O)[O-])cc1[N+](=O)[O-]`, the growth inhibition was -1.25%.
The same measure, in the same setting: to `C=CC(C)(C)C12CC3C(=O)N/C(=C\c4cnc[nH]4)C(=O)N3C1Nc1ccccc12` (stereo not given) belongs -33.4%; to `S=c1sc(-c2ccccc2)c[se]1`, 67%.
On the same count and under the same terms, to `Cc1[nH]cc2c1C(c1ccccc1F)=NCC(=O)N2` belongs 19.7%; to `CC(=O)CC(=O)Nc1c(C)[c]([Hg][O]C(C)=O)c(C)[c]([Hg][O]C(C)=O)[c]1[Hg][O]C(C)=O`, 90.8% (active); to `C/C=C1/C[N+]2([O-])CC[C@@]34c5ccc(OC)cc5N(C)[C@H]3C2CC1C4C(=O)OC` (stereo not given in full), 7.65%.
Same read-out and setting: under `C[CH2][Sn]([CH2]C)([n]1c(C)nc2ccccc21)[n]1c(C)nc2ccccc21` stands -11.8%; under `COCCOCCOC(=O)CBr`, 86.1% (active); under `N#CC(C#N)=Cc1ccc(Cl)o1`, 59.6%.
